From PubChem BioAssay
TsaE inh: displaces an ADP probe from E. coli YjeE (TsaE). P0AF67. hit rate 0.05% among 71,000. Potency, µM. purified YjeE enzyme, qHTS inhibition assay
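Purified YjeE (10 uM) with BODIPY Texas Red-labeled ADP probe (2 uM); compounds pin-transferred, 15 min at room temperature. Binding inhibition read as decreased fluorescence polarization; ADP titration as control.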
BRCT PPI green: BRCA1 BRCT-phosphoprotein interaction inhibition. P38398. BRCA1 BRCT-phosphopeptide binding, green fluorescence polarization. Potency, µM (titrated, usually from 76.9 µM), inactives show at the top dose activity change, negative = inhibition, usual class: inhibitors. hit rate 0.05% among 75,000;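 also: potency is read from the fitted curve at half-maximal effect; plate controls were peptide without protein for full effect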
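Compounds were incubated for 12 min at room temperature with a complex of 100 nM fluorescein-tagged pBACH1 decapeptide and 250 nM His-tagged BRCT protein. Buffer was phosphate pH 7.3 with EDTA, DTT and Tween 20. Disruption of binding lowers the polarization signal.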
BRCT PPI red: BRCT-phosphoprotein interaction inhibition (red fluorophore); Potency, µM (top dose mostly 76.9 µM), for inactives: at the highest dose activity change, negative = inhibition, most hits filed as inhibitors; hit rate 0.03% among 75,000; P38398; BRCT-phosphopeptide binding, red fluorescence polarization; also: % is scaled to controls: 0 for no effect and ±100 for the full control effect
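Fluorescence polarization: 100 nM His-tagged BRCA1 BRCT with 100 nM TAMRA-labelled phospho-BACH1 decapeptide, phosphate buffer pH 7.3 with 150 mM NaCl, DTT, 0.01% Tween 20; 12 min RT. Binding inhibition seen as FP decrease.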
HEK293 cAMP ctrl: parental HEK293 cAMP activation (counter-screen) | Potency, µM (series often up to 57.1 µM), for inactives: at the top dose activation, most hits filed as activators | parental HEK293 CNG cAMP sensor, membrane potential fluorescence | AID 938 | hit rate 2.5% among 73,000; also: potency is read from the fitted curve at half-maximal effect; % of control where 0% means no effect; nearly all actives have a fitted effect of over 55% in size
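Counterscreen for endogenous-receptor signalling: CNG-channel HEK 293 cells report cAMP rise by membrane depolarization. After 60 min dye equilibration with 100 uM RO 20-1724, compounds incubated 30 min before bottom-read fluorescence at 590 nm.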
TSHR agonist: agonists of human thyroid stimulating hormone receptor | AID 926 | HEK293-CNG-TSHR cells (CNG channel as cAMP sensor), membrane potential dye, cAMP | P16473 | hit rate 0.48% among 73,000 | Potency, µM (titrated, usually from 57.1 µM), for the others: at the top dose activation, actives largely listed as activators; active = well fitted activation curve with a large enough effect in the main read-out, with a control signal flat, not every such curve was filed as active; inconclusive = small, poorly fitted or top-dose-only effect, or a change in a side signal; inactive = no such curve, though single readings can be large or run the other way; % of control where 0% means no effect;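 also: the control signal comes from parental cells without the receptor; potency is read from the fitted curve at half-maximal effect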
Target sequence (P16473 whole entry, looked up): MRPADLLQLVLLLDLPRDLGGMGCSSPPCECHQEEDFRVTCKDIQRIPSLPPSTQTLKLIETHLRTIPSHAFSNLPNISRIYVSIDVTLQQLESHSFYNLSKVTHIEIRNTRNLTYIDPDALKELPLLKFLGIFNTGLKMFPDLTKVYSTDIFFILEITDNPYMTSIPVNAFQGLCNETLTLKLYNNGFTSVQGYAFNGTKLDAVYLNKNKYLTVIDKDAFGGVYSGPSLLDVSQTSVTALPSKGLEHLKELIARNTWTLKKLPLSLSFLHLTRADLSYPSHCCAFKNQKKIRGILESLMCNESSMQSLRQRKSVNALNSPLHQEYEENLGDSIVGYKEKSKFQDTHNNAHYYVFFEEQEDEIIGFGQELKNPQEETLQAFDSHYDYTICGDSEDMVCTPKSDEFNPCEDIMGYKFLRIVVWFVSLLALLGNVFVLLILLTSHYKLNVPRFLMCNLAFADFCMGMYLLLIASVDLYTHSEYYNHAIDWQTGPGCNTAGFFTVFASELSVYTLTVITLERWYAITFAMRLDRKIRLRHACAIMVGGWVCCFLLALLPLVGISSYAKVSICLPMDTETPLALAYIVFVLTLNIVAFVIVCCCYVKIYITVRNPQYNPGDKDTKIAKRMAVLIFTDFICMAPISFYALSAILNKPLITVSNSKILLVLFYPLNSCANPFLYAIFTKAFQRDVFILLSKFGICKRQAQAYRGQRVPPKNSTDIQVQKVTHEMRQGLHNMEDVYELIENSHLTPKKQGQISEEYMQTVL
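cAMP rise detected as CNG-channel membrane depolarization by fluorescent dye (emission 590 nm), 30 min after compound, following 60 min dye loading containing 100 uM RO 20-1724 at room temperature. Cells: TSHR/CNG HEK 293, with parental CNG HEK 293 as control.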
Pol III holo inh: inhibitors of bacterial DNA polymerase III holoenzyme; AID 603; Potency, µM (top dose mostly 57.1 µM), for the others: at the top dose activity change, negative = inhibition; reconstituted DNA polymerase III holoenzyme replication, biochemical; hit rate 0.25% among 71,000; also: potency is read from the fitted curve at half-maximal effect; % is scaled to controls: 0 for no effect and ±100 for the full control effect
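Reconstituted *E. coli* holoenzyme (0.35 nM Pol III, 1 nM beta, 154 nM SSB, 2 nM primase) was preincubated with compound for 15 min at RT. Synthesis on 1.4 nM ssM13Gori ran 35 min, then was stopped with PicoGreen/EDTA and read as dsDNA fluorescence.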
* marks the source's active call; other numbers are inactive results; [ ] = another dose, or the depositor's remark. In the library only some 3.2% were active in any assay of this set; here they are far more common. Unless noted, calls follow the shape of the dose curve; as a rule, active = well fitted curve in the direction sought with a large enough effect; inconclusive = small, poorly fitted or top-dose-only effect, or another doubt; inactive = no such curve, though single readings can be large; an effect the other way counts as inactive or inconclusive.

What do the screens show for `O=C(CSc1nnc(COc2ccccc2)n1Cc1ccco1)c1ccc(F)cc1`?
TsaE inh: inactive; BRCT PPI green: 0.7%; BRCT PPI red: -2.4%; HEK293 cAMP ctrl: 15.8µM*; TSHR agonist: inconclusive; Pol III holo inh: -9.2%

What do the screens show for `O=C(CCCSc1nnc(-c2cccs2)n1CC1CCCO1)c1ccccc1` (configuration not stated)?
TsaE inh: inactive; BRCT PPI green: -0.8%; BRCT PPI red: 1.1%; HEK293 cAMP ctrl: inconclusive; TSHR agonist: inconclusive; Pol III holo inh: 0.5%

What do the screens show for `CCC1Oc2ccc(C)cc2N(CC(=O)NCc2cccc(OC)c2)C1=O` (configuration not stated)?
TsaE inh: inactive; BRCT PPI green: -0.7%; BRCT PPI red: -0.1%; HEK293 cAMP ctrl: 12.6µM*; TSHR agonist: inconclusive; Pol III holo inh: 0.7%

What do the screens show for `O=C1OC(c2ccc(O)c(-c3ccccc3)c2)(c2ccc(O)c(-c3ccccc3)c2)c2c(Cl)c(Cl)c(Cl)c(Cl)c21`?
TsaE inh: inactive; BRCT PPI green: -1.6%[15.4 µM]; BRCT PPI red: 0.6%[15.4 µM]; HEK293 cAMP ctrl: 7.0%[11.4 µM]; TSHR agonist: 3.2%[11.4 µM]; Pol III holo inh: -11.6%[11.4 µM]

What do the screens show for `Cc1cc(-n2c(C)cc(C(=O)CSc3nnc4sc5ccccc5n34)c2C)no1`?
TsaE inh: inactive; BRCT PPI green: -2.3%; BRCT PPI red: 0.9%; HEK293 cAMP ctrl: 1.7%; TSHR agonist: 4.7%; Pol III holo inh: 0.8%

Results for CC(CCC(=O)O)(c1cc(Br)c(O)c(Br)c1)c1cc(Br)c(O)c(Br)c1 ?
TsaE inh: inactive; BRCT PPI green: -1.6%[15.4 µM]; BRCT PPI red: 0.0%[15.4 µM]; HEK293 cAMP ctrl: 1.26µM*; TSHR agonist: inconclusive; Pol III holo inh: -12.0%[11.4 µM]

What do the screens show for `CCC(c1nnnn1Cc1cccs1)N1CCN(c2nc3ccccc3s2)CC1` (configuration not stated)?
TsaE inh: inactive; BRCT PPI green: -0.9%; BRCT PPI red: 0.4%; HEK293 cAMP ctrl: 31.6µM*; TSHR agonist: inconclusive; Pol III holo inh: -6.2%

Results for CN(C)c1cc(NC(=O)CN2CCOCC2)c2ccccc2n1 ?
TsaE inh: inactive; BRCT PPI green: -1.4%; BRCT PPI red: -0.6%; HEK293 cAMP ctrl: 20µM*; TSHR agonist: inconclusive; Pol III holo inh: -1.3%

What do the screens show for `CCCC[C@H]1C[C@@H]1[C@@H]1N(C(C)=O)[C@H](c2cccc(OC)c2)CC12CC2`?
TsaE inh: inactive; BRCT PPI green: 1.0%; BRCT PPI red: -1.4%; HEK293 cAMP ctrl: 20µM*; TSHR agonist: inconclusive; Pol III holo inh: -3.3%

How did CC(C)C[C@@H](CC(=O)N[C@@H](CCC(=O)O)CC(=O)O)NC(=O)[C@@H]1CCCC[C@H]1NC(=O)C[C@H](CCCN)NC(=O)C[C@H](CO)NC(=O)[C@@H]1CNCC[C@H]1N do in these assays?
TsaE inh: inactive; HEK293 cAMP ctrl: inconclusive; TSHR agonist: inconclusive; Pol III holo inh: -3.3%

What do the screens show for `CCCCNC(=O)c1cn(C)c2ccc(S(=O)(=O)N3CCOCC3)cc2c1=O`?
TsaE inh: inactive; BRCT PPI green: -0.8%; BRCT PPI red: -0.8%; HEK293 cAMP ctrl: inconclusive; TSHR agonist: inconclusive; Pol III holo inh: -3.4%

Results for CCOC(=O)Cn1nnnc1C(CC)N(Cc1cccs1)Cc1cc2cc(C)ccc2[nH]c1=O (configuration not stated) ?
TsaE inh: inactive; BRCT PPI green: 1.4%; BRCT PPI red: -0.1%; HEK293 cAMP ctrl: 3.98µM*; TSHR agonist: inconclusive; Pol III holo inh: -5.5%

How did COC(=O)CC1=COC2OCC3=CC[C@@H]1C32 (some centres not stated) do in these assays?
BRCT PPI green: 0.6%[15.4 µM]; BRCT PPI red: -0.4%[15.4 µM]; HEK293 cAMP ctrl: -1.0%[11.4 µM]; TSHR agonist: -3.8%[11.4 µM]

How did O=C(Nc1cc(C(F)(F)F)ccc1N1CCCCC1)c1ccco1 do in these assays?
TsaE inh: inactive; BRCT PPI green: -0.9%; BRCT PPI red: -0.1%; HEK293 cAMP ctrl: inconclusive; TSHR agonist: inconclusive; Pol III holo inh: 6.5%

Results for O=C(O)CN(CCN(CC(=O)O)CC(=O)O)CC(=O)O.[Mn] ?
TsaE inh: inactive; BRCT PPI green: -2.4%[15.4 µM]; BRCT PPI red: -0.9%[15.4 µM]; HEK293 cAMP ctrl: -9.0%[11.4 µM]; TSHR agonist: 24.0%[11.4 µM]; Pol III holo inh: -5.3%[11.4 µM]

What do the screens show for `O=C(CSc1n[nH]c(=O)n1C1CC1)Nc1cc(Cl)ccc1Oc1ccccc1`?
TsaE inh: inactive; BRCT PPI green: 0.1%; BRCT PPI red: -1.3%; HEK293 cAMP ctrl: 12.6µM*; TSHR agonist: inconclusive; Pol III holo inh: 3.7%

Results for CCC(c1nnnn1C1CCCC1)N(Cc1cccs1)Cc1cc2cc(C)ccc2[nH]c1=O (configuration not stated) ?
TsaE inh: inactive; BRCT PPI green: 0.6%; BRCT PPI red: 0.9%; HEK293 cAMP ctrl: 24.7%; Pol III holo inh: -4.4%

What do the screens show for `CCc1ccc(-c2cn(-c3nc(C)cc(C)n3)c(=N)o2)cc1`?
TsaE inh: inactive; BRCT PPI green: 0.2%; BRCT PPI red: 0.6%; HEK293 cAMP ctrl: 25.1µM*; TSHR agonist: inconclusive; Pol III holo inh: -5.1%

What do the screens show for `CCOC(=O)c1ccccc1NC(=O)CSc1nnnn1C1CCCCC1`?
TsaE inh: inactive; BRCT PPI green: 1.4%; BRCT PPI red: -0.1%; HEK293 cAMP ctrl: 31.6µM*; TSHR agonist: inconclusive; Pol III holo inh: -0.8%

How did c1ccc(-c2nnc3sc(-c4ccncc4)nn23)cc1 do in these assays?
TsaE inh: inactive; BRCT PPI green: -1.6%; BRCT PPI red: -0.3%; HEK293 cAMP ctrl: -6.0%; TSHR agonist: -1.3%; Pol III holo inh: -3.3%

How did O=C(COc1ccccc1)Nc1ccccc1N1CCN(c2ccccc2)CC1 do in these assays?
TsaE inh: inactive; BRCT PPI green: -0.3%; BRCT PPI red: -0.4%; HEK293 cAMP ctrl: inconclusive; TSHR agonist: inconclusive; Pol III holo inh: 3.7%

Results for CC(=O)NCCNc1nc(-c2cccc(NS(C)(=O)=O)c2)nc2ccccc12 ?
TsaE inh: inactive; BRCT PPI green: -1.2%; BRCT PPI red: -2.0%; HEK293 cAMP ctrl: -4.5%; TSHR agonist: 16.7%; Pol III holo inh: -5.8%

Results for Cc1cc(-n2c(C)cc(C(=O)CSc3ncnc4ccccc34)c2C)no1 ?
TsaE inh: inactive; BRCT PPI green: 3.5%; BRCT PPI red: -1.0%; HEK293 cAMP ctrl: 7.94µM*; TSHR agonist: inconclusive; Pol III holo inh: 4.4%

How did COc1ccc(Cl)cc1-c1nc(-c2ccncc2)no1 do in these assays?
TsaE inh: inactive; BRCT PPI green: -0.8%; BRCT PPI red: 0.4%; HEK293 cAMP ctrl: 17.3%; TSHR agonist: 9.0%; Pol III holo inh: -5.3%
